Screening results (PubChem BioAssay)
Compounds with a hit are over-represented: about 19% of the library has one in this group of screens.
TDP1 cell CPT – qHTS for Inhibitors of human tyrosyl-DNA phosphodiesterase 1 (TDP1): qHTS in cells in presence of CPT; AID 686979, 2013; chicken DT40 Tdp1-/-;hTDP1 cells + 20 nM CPT, ATP luminescence, 48 h; 420,000 compounds, 12% hits; Potency, µM (titrated, usually from 46.2 µM), for inactives: top-dose activity change, negative = growth inhibition, hits mostly inhibitors; also: potency is read from the fitted curve at half-maximal effect; % is scaled to controls: 0 for no effect and ±100 for the full control effect; nearly all actives have a fitted effect of over 55% in size
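Chicken DT40 Tdp1-/- cells complemented with human TDP1, 400 cells/well, exposed to compounds plus 20 nM camptothecin for at least 48 h at 37 C; viability read as ATP content by CellTiter-Glo luminescence.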
S-ASM inh – Inhibitors of Secretory Acid Sphingomyelinase (S-ASM): qHTS. Sphingomyelin phosphodiesterase (Homo sapiens), P17405. placental ASM, HMU-PC fluorogenic substrate, 60 min. Potency, µM (top dose mostly 57.5 µM), for the others: at the highest dose activity change, negative = inhibition, usual class: inhibitors. 340,000 compounds, 0.006% hits; also: potency is read from the fitted curve at half-maximal effect
Target sequence (P17405 47-631 limits assumed): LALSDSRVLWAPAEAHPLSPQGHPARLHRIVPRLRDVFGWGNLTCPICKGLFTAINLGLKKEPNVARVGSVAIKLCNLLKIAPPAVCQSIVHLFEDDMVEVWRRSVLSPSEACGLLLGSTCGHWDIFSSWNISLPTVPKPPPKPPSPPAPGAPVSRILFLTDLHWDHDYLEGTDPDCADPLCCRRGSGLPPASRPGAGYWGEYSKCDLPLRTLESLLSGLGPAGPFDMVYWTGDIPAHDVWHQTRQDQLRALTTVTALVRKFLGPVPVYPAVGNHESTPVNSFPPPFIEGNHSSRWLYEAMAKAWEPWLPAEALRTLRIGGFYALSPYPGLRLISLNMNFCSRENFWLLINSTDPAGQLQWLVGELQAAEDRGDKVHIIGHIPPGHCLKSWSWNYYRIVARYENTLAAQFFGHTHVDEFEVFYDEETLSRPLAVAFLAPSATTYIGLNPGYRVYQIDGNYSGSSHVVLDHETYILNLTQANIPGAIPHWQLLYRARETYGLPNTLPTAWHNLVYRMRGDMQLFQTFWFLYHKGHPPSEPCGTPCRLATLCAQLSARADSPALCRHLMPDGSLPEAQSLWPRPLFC
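Fluorescence read-out (Ex 386 nm, Em 447 nm) after stopping the reaction at pH 10. Enzyme: ASM from human placenta; substrate HMU-PC0, 9 uM final; 60 min, 37 °C. Compound preincubation 10 min, ambient temperature.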
TGFb SMAD3 inh – qHTS for Inhibitors of TGF-b; HepG2 CAGA-GFP TGF-b/SMAD3 reporter, GFP fluorescence, 18 h; TGF-beta stimulated, 500 pg/mL final; Potency, µM (titrated, usually from 46.1 µM), without a hit: at the highest dose activity, negative = inhibition, hits mostly inhibitors; 410,000 compounds, 1.2% hits; AID 588855, 2011; also: potency is read from the fitted curve at half-maximal effect; % is scaled to controls: 0 for no effect and ±100 for the full control effect; nearly all actives have a fitted effect of over 65% in size
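Per well, imaged GFP fluorescence of HEPG2 CAGA-GFP cells gives the signal; cells get compound, then TGF-beta (500 pg/mL final), 18 h at 37 degrees C; %Activity versus -TGF-beta and +DMSO controls.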
IL-1B inflam inh – qHTS for Inhibitors of Inflammasome Signaling: IL-1-beta AlphaLISA Primary Screen; THP-1 LPS/ATP IL-1B secretion, AlphaLISA, 16 h; hits give low values; activity change, % at 57.5 µM; 360,000 compounds, 4.7% hits; in the data active = activity change below about -50%; inconclusive = mostly about -30% to -49%; also: % is scaled to controls: 0 for no effect and ±100 for the full control effect
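THP-1 cells pretreated 1 hr with compounds (up to 57.5 uM final), then stimulated with LPS (250 ng/mL final) plus ATP (1.25 mM final); secreted IL-1B measured by AlphaLISA after 16 hr, decreased signal indicating inhibition.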
HepG2 tox – qHTS for Inhibitors of TGF-b: Cytotox Counterscreen; HepG2 CAGA-GFP viability, ATP luminescence, 18 h; 410,000 compounds, 0.76% hits; Potency, µM (highest dose often 46.1 µM), for inactives: top-dose activity change, negative = cytotoxicity, hits mostly cytotoxic; also: potency is read from the fitted curve at half-maximal effect
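CellTiter-Glo luminescence gave cytotoxicity after 18 hours at 37 degrees C. The cells were HepG2 CAGA-GFP in 1% FBS DMEM, stimulated with 500 pg/mL TGF-beta after compound addition. %Activity was normalised to no-cell wells (complete cell-killing) and DMSO (no toxicity), and curves were fitted and classified.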
TDP1 cell noCPT – qHTS for Inhibitors of human tyrosyl-DNA phosphodiesterase 1 (TDP1): qHTS in cells in absence of CPT; DT40 Tdp1-/- hTDP1 cells, no CPT, ATP luminescence, 48 h; Potency, µM (titrated, usually from 46.2 µM), inactives show top-dose activity change, negative = growth inhibition, usual class: inhibitors; 420,000 compounds, 15% hits; AID 686978, 2013; also: potency is read from the fitted curve at half-maximal effect; % is scaled to controls: 0 for no effect and ±100 for the full control effect; nearly all actives have a fitted effect of over 55% in size
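Chicken DT40 Tdp1-/- cells stably complemented with human TDP1 were seeded at 400 cells/well with DMSO in place of 20 nM camptothecin. After compound pinning, cells grew at least 48 hr at 37 °C; viability read by CellTiter-Glo luminescence.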
* = called active by the depositor; ? = inconclusive; / = not tested or not shown; ! = not active in a repeat. Unless noted, calls follow the shape of the dose curve; as a rule, active = well fitted curve in the direction sought with a large enough effect; inconclusive = small, poorly fitted or top-dose-only effect, or another doubt; inactive = no such curve, though single readings can be large; an effect the other way counts as inactive or inconclusive.

SMILES	TDP1 cell CPT	S-ASM inh	TGFb SMAD3 inh	IL-1B inflam inh	HepG2 tox	TDP1 cell noCPT
Cc1ccc(-c2nnn3c2nc(Cl)c2ccccc23)cc1	2.91µM*	14.3%	0.6%	-74.5*	-8.4%	4.61µM*
O=C1/C(=C/c2ccncc2)CCc2ccccc21	?	1.9%	?	-102.2*	-98.6%	23.1µM*
CCOC(=O)Nc1ccc2c(c1)N(C(=O)N(CC)CC)c1ccccc1CC2	?	-0.3%	25.8%	?	-1.2%	?
O=C(NC(=S)Nc1ccc(N2CCN(C(=O)c3ccccc3)CC2)cc1)c1cccs1	?	-6.3%	?	-59.5*	-9.3%	25.9µM*
Cc1cccc(-c2nc(SCCCOc3ccc(Cl)c(C)c3)n3[nH]c(=O)cc3n2)c1	?	/	?	/	-16.6%	?
COc1ccc(CNC(=O)c2cn(Cc3ccc(OC(C)=O)cc3)c(=O)s2)cc1	?	/	-1.7%	4.8	1.0%	?
CC(=O)N1c2ccccc2[C@H](C)[C@H]1C	5.4%	-2.9%	0.7%	12.5	2.1%	3.4%
CCN(CC)C(=O)[C@H]1C[C@H](CC(=O)NCCc2ccccn2)C(=O)N2CCc3c([nH]c4ccc(Cl)cc34)[C@]12C	?	4.4%	?	-19.0	-9.8%	20.6µM*
Cc1cccc(C)c1OCC(O)CN(Cc1ccccc1O)C1CCCCC1 (stereo not given)	16.4µM*	0.5%	?	-66.3*	-32.8%	10.3µM*
CCC(Cc1c(I)cc(I)c(N)c1I)C(=O)O (stereo not given)	4.5%	1.2%	17.9%	66.7	8.9%	9.03µM*!
CCN(CC)S(=O)(=O)c1ccc(C(=O)NCCSc2c(-c3ccc(F)cc3)[nH]c3ccccc23)cc1	8.2µM*	/	?	/	-14.5%	6.51µM*
CC(C)(C)CCN1CCC(CN2CCNC(=O)C2=O)CC1	-4.6%	3.3%	2.7%	15.7	0.2%	-12.6%
Cc1ccc(-c2ccc(CCC(=O)O)n2-c2ccc(C(=O)O)cc2)cc1	6.9%	41.3%	3.2%	-4.9	-4.3%	-20.8%
C=CCNC(=O)/C(C#N)=C/c1c(C)nn(-c2ccccc2)c1Cl	?	1.4%	-12.2%	-67.9*	-16.0%	?
CCOC(=O)c1c(C)[nH]c(N=Nc2ccccc2)c1C	?	?	?	-3.1	-47.7%	23.1µM*
COc1ccc(NC(C)C(=O)N/N=C/c2c(O)ccc3ccccc23)cc1 (stereo not given)	4.61µM*	41.8%	-9.1%	144.1	-12.4%	5.8µM*
COc1ccc(NC(=O)CN2CCN(CC(=O)Nc3ccccc3Cl)CC2)c(OC)c1	18.4µM*	1.3%	-14.3%	0.0	4.5%	18.4µM*
CN(C)C(=O)c1ccc(NC(=O)Cn2nnnc2-c2ccccc2F)cc1	14.6µM*	/	-11.4%	/	4.4%	18.4µM*
COc1ccc(-c2[nH]c3ccccc3c2SCCNC(=O)c2ccccc2)cc1	13µM*	-21.9%	?	-1.2	-34.9%	9.2µM*
CCCCn1c(N)c(N(CCC(C)C)C(=O)c2cccc(-n3cnnn3)c2)c(=O)[nH]c1=O	-7.4%	37.9%	-3.7%	20.1	1.7%	-1.6%
CC(C)OC(=O)Nc1ccc2c(c1)N(C(=O)N1CCN(C)CC1)c1ccccc1CC2	11.6µM*	14.9%	-4.8%	-28.1	-85.1%	13µM*
Cc1ccc(C(=O)NCC#N)cc1	?	-3.4%	-2.9%	-14.8	5.6%	?
O=C1CC(c2ccccc2)Sc2ccccc2N1Cc1ccc(F)cc1 (stereo not given)	/	/	?	/	-41.1%	/
CC=C1COC(C(=O)NCCOCCO)(C(F)(F)F)C=C1C=C(C)C (stereo not given)	/	/	?	/	-20.7%	/
O=S(=O)(NC1C2CC3CC(C2)CC1C3)c1ccc(F)cc1 (stereo not given)	-2.5%	-1.8%	-18.4%	40.5	0.0%	-22.0%
SMILES	TDP1 cell CPT	S-ASM inh	TGFb SMAD3 inh	IL-1B inflam inh	HepG2 tox	TDP1 cell noCPT
COc1cccc(CN(C)C(=O)c2cc(COc3ccc4ncccc4c3)on2)c1	3.26µM*	-10.4%	-18.3%	-7.3	10.2%	2.91µM*
CCOc1ccc(CNC(=O)C2CCN(C(=O)N3CC(CC)Oc4ccccc43)CC2)cc1 (stereo not given)	14.6µM*	/	-14.3%	/	-23.5%	23.1µM*
CCCc1nc2oc3c(NCC4CCCO4)ncnc3c2c2c1COC(C)(C)C2 (stereo not given)	29.1µM*	-0.7%	30.4%	0.0	0.3%	?
Cc1cc(C)cc(NC(=S)N2CCC(N(C)CC3CCCO3)CC2)c1 (stereo not given)	-0.6%	0.0%	3.0%	-5.1	6.1%	-0.2%
COc1cccc(-c2cc3nc(Nc4ccc(OC)c(OC)c4)n(C)c(=O)c3s2)c1	?	/	?	?	-9.9%	?
CC(C)NC(=O)N(C)C[C@H]1OCc2cnnn2CCCC(=O)N([C@H](C)CO)C[C@H]1C	12.3%	/	-1.4%	22.4	4.6%	3.7%
CCc1cc(=O)oc2cc(OCC(=O)NCCCn3ccnc3)ccc12	-8.3%	2.2%	-6.4%	-0.2	-12.4%	0.5%
Fc1cccc(-c2nnn3c2nc(NC2CCCCC2)c2ccccc23)c1	?	/	-55.9%	/	-24.9%	25.9µM*
C=C1C(=O)OC2C=C(CO)C3OC3C3OC3(C)CC(OC(=O)/C(=C/C)COC(C)=O)C12 (stereo not given)	1.3µM*	0.6%	?	-101.3*	-66.1%	1.84µM*
CN1C(=S)SC(N2OC3C(=O)N(c4ccccc4)C(=O)C3C2c2ccc(Cl)cc2)C1(C)C (stereo not given)	-0.8%	-0.2%	-17.8%	0.0	-9.0%	4.6%
CCOc1ccc(-c2cccc(NC(=O)c3ccc(Br)o3)c2)nn1	-24.0%	-1.4%	-5.9%	-10.8	-22.5%	?
COCCNC(=S)N(C)C1(c2ccccc2Cl)CCCCC1=O (stereo not given)	12.7%	0.1%	-2.3%	-11.1	-2.3%	-0.3%
O=C(c1ccco1)N1CCN(c2ccc(Cl)c(Cl)c2)CC1	20.6µM*	-1.2%	-6.4%	?	-25.8%	14.6µM*
CC1(C(=O)Nc2ccc3c(c2)OCO3)CCN1C(=O)CCc1cccs1 (stereo not given)	-17.1%	/	5.9%	-8.9	-16.0%	-28.3%
ClC(/C=N/n1cnnc1)=C/c1ccccc1	14.6µM*	-1.6%	?	-94.0*	-24.5%	1.84µM*
